A selection: hits, their analogues and other compounds. The true share with any hit is near 12%.
CHX counter = Cycloheximide Counterscreen for Small Molecule Inhibitors of Shiga Toxin. cell reporter, cycloheximide protein synthesis inhibition counterscreen. max response, %. 300,000 compounds, 12% hits. AID 2314, 2010; in the data active = max response mostly above about 13%, no sharp cut-off; inactive = mostly below about 14%; note: read at 38.3 µM for the half of the compounds with a filed dose; 0% is about no effect
NS1 function inh = qHTS Assay for Inhibitors of Influenza NS1 Protein Function | Potency, µM (doses to about 46.1 µM), for the others: at the top dose activity, positive = more growth | 270,000 compounds, 0.4% hits | AID 2326, 2010; note: potency is the fitted concentration of half-maximal effect; actives are rising curves; nearly all actives have a fitted effect of over 50% in size
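In this qHTS, NS1 from influenza A is expressed in budding yeast, where it slows growth. Cells are switched from glucose to 2% galactose medium (pH 6.0, -URA), treated with compound, and growth recovery is read at OD600.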
Shiga inhibitor = A qHTS for Small Molecule Inhibitors of Shiga Toxin; Vero cells, Shiga toxin protein synthesis inhibition reporter; inhibition, % at 38.7 µM; 290,000 compounds, 9.2% hits; in the data active = inhibition mostly above about 28%, no sharp cut-off; inactive = mostly below about 43%; note: 0% is about no effect
SARS PLP yeast = qHTS of Yeast-based Assay for SARS-CoV PLP; S. cerevisiae expressing SARS-CoV PLpro, growth rescue; Potency, µM (top dose mostly 32.9 µM), for inactives: at the highest dose activity, positive = growth rescue, most hits filed as activators; 330,000 compounds, 0.19% hits; AID 485353, 2010; note: potency is the fitted concentration of half-maximal effect; 0% is about no effect; nearly all actives have a fitted effect of over 55% in size
Flu NS1 inh = Assay for Inhibitors of Influenza NS1 Protein Function: Hit Validation; shares compounds with NS1 function inh; influenza NS1 function cell assay, 15-point titration; activity change, negative = inhibition, % at 32.9 µM; 1,400 tested, under 10 active; AID 492980, 2010; note: 0% is about no effect
Numbers without * were called inactive; u = inconclusive; x = no result given. Unless noted, calls come from the whole dose curve.

SMILES | CHX counter | NS1 function inh | Shiga inhibitor | SARS PLP yeast | Flu NS1 inh
O=C(c1ccc(F)cc1)N1CCN(c2ccccn2)CC1 | 1.4 | 0.9% | x | 4.3% | x
CCOc1ncccc1C(=O)OCc1nnc(-c2ccccc2)o1 | 11.8 | -88.1% | 21.4 | 8.2% | x
CNC(=O)c1cc2cc(OC)ccc2n1CCN(C)C | -3.7 | 3.55µM* | -3.1 | 3.0% | 1.2
Cc1cc(C)cc(NC(=S)N2CCN(S(=O)(=O)c3ccccc3)CC2)c1 | 6.1 | 11.7% | -13.6 | 3.3% | x
COc1cc(/C=N/n2c(-c3n[nH]c4c3CCC4)n[nH]c2=S)ccc1O | -2.0 | 5.62µM* | -3.2 | 2.5% | u
Cc1cc2cc(NC(=O)c3ccco3)ccc2[nH]1 | 61.2* | 2.51µM* | 137.0* | 3.5% | u
Fc1ccccc1-c1nnc2ccc3ccccc3n12 | -3.7 | -16.1% | x | -6.5% | x
O=C1CSC(c2ccc(F)cc2)N1c1nc2ccccc2s1 (centres undefined) | -1.2 | 4.9% | 5.6 | -32.1% | x
CC1OC(Nc2cccc3ccccc23)C(O)C(O)C1O (centres undefined) | -1.5 | -4.6% | -11.6 | 12.5% | x
O=C(NNc1nc(-c2ccccc2)c2cc(Br)ccc2n1)c1ccc(S(=O)(=O)N2CCOCC2)cc1 | -3.0 | 11.2µM* | 19.4 | 6.9% | 34.3
O=C(Cc1c(F)cccc1Cl)Nc1ccc(S(=O)(=O)NCC2CCCO2)cc1 (centres undefined) | -3.2 | -6.6% | -6.0 | 0.2% | x
CCC(C)c1c(O)nc(SCC(=O)c2ccccc2)[nH]c1=O (centres undefined) | 6.1 | 4.47µM* | 18.1 | -14.0% | 2.0
O=C(Nc1nnc(SCc2ccc(F)cc2)s1)C1Cc2ccccc2CN1C(=O)c1ccco1 (centres undefined) | 9.5 | 7.94µM* | 3.6 | -1.0% | 6.0
Cc1ccc(-c2cc(C(=O)Nc3ccc(S(=O)(=O)Nc4nc(C)cc(C)n4)cc3)c3ccccc3n2)cc1 | 0.6 | 14.1µM* | 30.5 | -2.4% | 12.6
CCOC(=O)C1=C(C)N=C2SC(C)C(=O)N2C1c1ccc(C(=O)OC)cc1 (centres undefined) | -1.3 | 7.94µM* | -8.6 | -0.5% | -0.6
Cn1c(=O)oc2cc(S(=O)(=O)NCCC(=O)N3CCc4ccccc43)ccc21 | -3.0 | -1.5% | -7.0 | -5.1% | x
CCn1c(=NC(=O)c2ccc(S(=O)(=O)N(C)C)cc2)sc2cccc(OC)c21 | 12.5 | x | 10.1 | -2.0% | x
CN(C)C(CNC(=O)c1cc(Br)ccc1Cl)c1ccco1 (centres undefined) | -5.6 | 2µM* | 3.5 | 8.7% | -14.7
COc1cc2c(cc1OC)CN(C(=O)c1sccc1C)CC2 | -2.4 | -1.8% | 12.1 | 0.1% | x
CC(=O)NS(=O)(=O)c1ccc(NC(=O)c2cc(-c3ccc(C)cc3)nc3ccccc23)cc1 | -3.7 | 8.91µM* | 6.0 | 22.9% | 5.3
Cc1ccc(NC(=O)C2CCCN(C(=O)c3ccc(Cl)cc3)C2)c(C)c1 (centres undefined) | 15.2 | x | 25.2 | -0.6% | x
Cc1ccc(C2(C)NC(=O)N(CC(=O)NCCC3=CCCCC3)C2=O)cc1 (centres undefined) | 10.2 | 11.2µM* | -1.7 | 8.7% | 14.4
CNc1snc(C)c1C(=O)OCC(=O)NCc1ccccc1OC | x | x | x | -3.3% | x
Cn1cccc1C(=O)NC(=O)COC(=O)c1ccc(O)cc1 | 19.2 | 10µM* | 23.4 | 4.3% | -21.9
CCOc1ccc(S(=O)(=O)Nc2ccccn2)c2ccccc12 | -3.9 | 1.12µM* | -12.7 | -1.8% | -12.5
Cc1ccc(S(=O)(=O)NC(=O)NN2CC3CCCC3C2)cc1 (centres undefined) | -2.1 | 5.0% | 20.5 | 0.7% | x
NC(=O)N/N=C/c1ccc(OCc2cccc(Cl)c2)cc1 | -1.3 | -47.0% | 41.4 | -1.5% | x
O=C(Nc1cccc(S(=O)(=O)NC2=NCCCCC2)c1)c1cc(-c2ccc(Cl)cc2)nc2ccccc12 | -3.8 | 11.2µM* | 14.4 | -5.0% | 23.8
O=C(c1ccc(-n2cncn2)c([N+](=O)[O-])c1)N1CCN(S(=O)(=O)c2cccc(F)c2)CC1 | x | x | x | 3.7% | x
CCOC(=O)c1cc(OC(=O)c2cccnc2)n(-c2ccccc2)n1 | 1.0 | 2µM* | -9.9 | 9.6% | u

Screens as filed in PubChem.
